Assay results as given in PubChem BioAssay AID1159580 (chemical genetic matrix, 2015).
Several values for one entry are separate records, joined by “and”; a condition that tells them apart may be missing. Equal entries are not always repeated. Screen size: about 5,500 compounds; about 2,000 (36%) were called active. About 18% were inconclusive and are not listed. Cut-off read from the data, not from the text of the source: active = normalized growth mostly below about 0.91 (no sharp cut-off); inconclusive = no clear call, values can overlap the other calls; inactive = mostly above about 0.92. The list shows a part of the results. The source holds several records for some structures; these can differ, active in one and inactive in another.

Assay: chemical genetic growth profiling, strain panel (AID 1159580);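 note: tested at 20 µM; growth read once vehicle control cultures reached saturation at 30 °C; 1 = growth at the plate median or of vehicle wells; lower values mean less growth of the strain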
Details: growth OD

Measured: normalized growth

O=C1CCc2cc(OCCCCc3nnnn3C3CCCCC3)ccc2N1
1.01 (inactive) and 0.0868 (active): S. cerevisiae deletion strains, locus YMR263W, strain SAP30, stronger effect = lower value
inactive: S. cerevisiae deletion strains, locus YKL009W, strain mrt4, stronger effect = lower value 1 | S. cerevisiae deletion strains, locus YKL068W, stronger effect = lower value 1 | S. cerevisiae deletion strains, locus YKL085W, strain MDH1 (second series), stronger effect = lower value 1.01 | S. cerevisiae deletion strains, locus YKL085W, strain MDH1, stronger effect = lower value 1.01 | S. cerevisiae deletion strains, locus YKL160W, strain elf1, stronger effect = lower value 0.987 | S. cerevisiae deletion strains, locus YKL190W, strain CNB1, stronger effect = lower value 1.01 | S. cerevisiae deletion strains, locus YKR001C, strain vps1, stronger effect = lower value 0.993 | S. cerevisiae deletion strains, locus YKR026C, strain gcn3, stronger effect = lower value 0.979 | S. cerevisiae deletion strains, locus YKR091W, strain srl3, stronger effect = lower value 0.99 | S. cerevisiae deletion strains, locus YLL001W, strain dnm1, stronger effect = lower value 0.984 | S. cerevisiae deletion strains, locus YLL026W, stronger effect = lower value 0.993 | S. cerevisiae deletion strains, locus YLL041C, strain sdh2, stronger effect = lower value 0.991 | S. cerevisiae deletion strains, locus YLR027C, strain aat2, stronger effect = lower value 0.978 | S. cerevisiae deletion strains, locus YLR039C, strain RIC1, stronger effect = lower value 0.972 | S. cerevisiae deletion strains, locus YLR058C, strain SHM2, stronger effect = lower value 1.01 | S. cerevisiae deletion strains, locus YLR102C, strain apc9, stronger effect = lower value 0.999 | S. cerevisiae deletion strains, locus YLR113W, strain HOG1, stronger effect = lower value 0.983 | S. cerevisiae deletion strains, locus YLR221C, strain rsa3, stronger effect = lower value 0.984 | S. cerevisiae deletion strains, locus YLR258W, strain gsy2, stronger effect = lower value 0.986 | S. cerevisiae deletion strains, locus YLR262C, strain YPT6 (second series), stronger effect = lower value 0.876 | S. cerevisiae deletion strains, locus YLR262C, strain YPT6, stronger effect = lower value 0.998 | S. cerevisiae deletion strains, locus YLR268W, strain sec22, stronger effect = lower value 0.999 | S. cerevisiae deletion strains, locus YLR320W, strain mms22, stronger effect = lower value 0.976 | S. cerevisiae deletion strains, locus YLR330W, strain CHS5, stronger effect = lower value 1.01 | S. cerevisiae deletion strains, locus YLR342W, strain FKS1 (second series), stronger effect = lower value 0.987 | S. cerevisiae deletion strains, locus YLR342W, strain FKS1, stronger effect = lower value 0.985 | S. cerevisiae deletion strains, locus YLR357W, strain rsc2, stronger effect = lower value 0.956 | S. cerevisiae deletion strains, locus YLR370C, strain arc18, stronger effect = lower value 0.99 | S. cerevisiae deletion strains, locus YLR371W, strain rom2, stronger effect = lower value 0.995 | S. cerevisiae deletion strains, locus YLR384C, strain iki3, stronger effect = lower value 0.972 | S. cerevisiae deletion strains, locus YLR418C, strain cdc73, stronger effect = lower value 1 | S. cerevisiae deletion strains, locus YML016C, strain PPZ1, stronger effect = lower value 1.01 | S. cerevisiae deletion strains, locus YML032C, strain rad52, stronger effect = lower value 1.02 | S. cerevisiae deletion strains, locus YML120C, strain ndi1, stronger effect = lower value 0.994 | S. cerevisiae deletion strains, locus YML124C, strain tub3, stronger effect = lower value 0.992 | S. cerevisiae deletion strains, locus YMR058W, strain fet3, stronger effect = lower value 1 | S. cerevisiae deletion strains, locus YMR078C, strain ctf18, stronger effect = lower value 0.998 | S. cerevisiae deletion strains, locus YMR125W, strain sto1, stronger effect = lower value 0.999 | S. cerevisiae deletion strains, locus YMR129W, stronger effect = lower value 0.985 | S. cerevisiae deletion strains, locus YMR205C, strain PFK2, stronger effect = lower value 0.989 | S. cerevisiae deletion strains, locus YMR223W, strain ubp8, stronger effect = lower value 0.991 | S. cerevisiae deletion strains, locus YMR231W, strain pep5, stronger effect = lower value 0.996 | S. cerevisiae deletion strains, locus YMR307W, strain GAS1, stronger effect = lower value 0.946 and 0.993 | S. cerevisiae deletion strains, locus YNL067W, strain RPL9B, stronger effect = lower value 1.03 | S. cerevisiae deletion strains, locus YNL071W, strain lat1, stronger effect = lower value 1 | S. cerevisiae deletion strains, locus YNL128W, strain TEP1, stronger effect = lower value 1.01 | S. cerevisiae deletion strains, locus YNL153C, strain GIM3, stronger effect = lower value 1.01 | S. cerevisiae deletion strains, locus YNL175C, strain NOP13, stronger effect = lower value 1.03 | S. cerevisiae deletion strains, locus YNL183C, strain NPR1, stronger effect = lower value 0.966 | S. cerevisiae deletion strains, locus YNL197C, strain WHI3, stronger effect = lower value 1.01 | S. cerevisiae deletion strains, locus YNL209W, strain ssb2, stronger effect = lower value 0.998 | S. cerevisiae deletion strains, locus YNL224C, strain SQS1, stronger effect = lower value 1 | S. cerevisiae deletion strains, locus YNL233W, strain BNI4, stronger effect = lower value 1.01 | S. cerevisiae deletion strains, locus YNL248C, strain rpa49, stronger effect = lower value 0.999 | S. cerevisiae deletion strains, locus YNL250W, strain rad50, stronger effect = lower value 0.992 | S. cerevisiae deletion strains, locus YNL271C, strain bni1, stronger effect = lower value 1 | S. cerevisiae deletion strains, locus YNL298W, strain CLA4, stronger effect = lower value 1 | S. cerevisiae deletion strains, locus YNL307C, strain MCK1, stronger effect = lower value 0.982 | S. cerevisiae deletion strains, locus YNL322C, strain KRE1 (second series), stronger effect = lower value 0.988 | S. cerevisiae deletion strains, locus YNL322C, strain KRE1, stronger effect = lower value 1.01 | S. cerevisiae deletion strains, locus YNR049C, strain mso1, stronger effect = lower value 0.998 | S. cerevisiae deletion strains, locus YNR052C, strain pop2, stronger effect = lower value 1 | S. cerevisiae deletion strains, locus YOL006C, strain TOP1, stronger effect = lower value 1.01 | S. cerevisiae deletion strains, locus YOL012C, strain htz1 1.15 | S. cerevisiae deletion strains, locus YOL147C, strain pex11, stronger effect = lower value 0.991 | S. cerevisiae deletion strains, locus YOR001W, strain rrp6, stronger effect = lower value 0.992 | S. cerevisiae deletion strains, locus YOR061W, strain CKA2, stronger effect = lower value 1 | S. cerevisiae deletion strains, locus YOR069W, strain VPS5, stronger effect = lower value 1 | S. cerevisiae deletion strains, locus YOR070C, strain gyp1, stronger effect = lower value 0.995 | S. cerevisiae deletion strains, locus YOR080W, strain dia2, stronger effect = lower value 0.984 | S. cerevisiae deletion strains, locus YOR083W, strain WHI5 (second series), stronger effect = lower value 0.993 | S. cerevisiae deletion strains, locus YOR083W, strain WHI5, stronger effect = lower value 0.987 | S. cerevisiae deletion strains, locus YOR106W, strain vam3, stronger effect = lower value 0.977 | S. cerevisiae deletion strains, locus YOR136W, strain idh2, stronger effect = lower value 0.983 | S. cerevisiae deletion strains, locus YOR144C, strain elg1, stronger effect = lower value 0.995 | S. cerevisiae deletion strains, locus YOR184W, strain ser1, stronger effect = lower value 1.02 | S. cerevisiae deletion strains, locus YOR231W, strain MKK1, stronger effect = lower value 0.974 | S. cerevisiae deletion strains, locus YOR265W, strain rbl2, stronger effect = lower value 0.987 | S. cerevisiae deletion strains, locus YOR270C, strain vph1, stronger effect = lower value 0.991 | S. cerevisiae deletion strains, locus YOR290C, strain snf2, stronger effect = lower value 1 | S. cerevisiae deletion strains, locus YOR316C, strain cot1, stronger effect = lower value 1 | S. cerevisiae deletion strains, locus YPL051W, strain arl3, stronger effect = lower value 0.983 | S. cerevisiae deletion strains, locus YPL055C, strain LGE1, stronger effect = lower value 1.06 | S. cerevisiae deletion strains, locus YPL078C, strain atp4, stronger effect = lower value 0.977 | S. cerevisiae deletion strains, locus YPL106C, strain sse1, stronger effect = lower value 1.01 | S. cerevisiae deletion strains, locus YPL240C, strain hsp82, stronger effect = lower value 0.982 | S. cerevisiae deletion strains, locus YPL241C, strain CIN2, stronger effect = lower value 1 | S. cerevisiae deletion strains, locus YPL256C, strain CLN2, stronger effect = lower value 0.985 | S. cerevisiae deletion strains, locus YPR119W, strain clb2, stronger effect = lower value 0.998 | S. cerevisiae deletion strains, locus YPR141C, strain kar3, stronger effect = lower value 1 | S. cerevisiae deletion strains, locus YPR163C, strain tif3, stronger effect = lower value 0.978 | S. cerevisiae deletion strains, locus YPR167C, strain met16, stronger effect = lower value 0.996 | S. cerevisiae deletion strains, strain wtn01, stronger effect = lower value 1.01 | S. cerevisiae strains, strain wild type, stronger effect = lower value 1.01
